Common to all, as to assay: qHTS profiling for inhibitors of Plasmodium falciparum proliferation (AID 504749); further: nearly all actives have a fitted effect of over 60% in size
Settings in all cases: P. falciparum in erythrocytes, SYBR Green DNA, 72 h; series mostly up to 28.7 µM
On the technique in general: Quantitative high-throughput screening tests each substance at several concentrations.

Test [1] has as its system CP260. Put shortly: (§1)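 SYBR Green fluorescence (ex 485 nm, em 535 nm) reports parasite DNA after 72 h compound exposure of infected red cells at 0.3% parasitemia, 2.5% hematocrit; signal normalized to 0.29 uM artemisinin and vehicle wells.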
Test [2] deals with CP262. Put shortly: as §1
Test [3] deals with CP265. In short, it runs like this: as §1
The test system of test [4] is CP266. In short, it runs like this: as §1
The test system of test [5] is CP268. In short, it runs like this: as §1
Test [6] deals with CP269. In short, it runs like this: as §1
The test system of test [7] is CP286. In short, it runs like this: as §1
Test [8] deals with CP291. In short, it runs like this: as §1
Test [9] relates to CP297. In short, it runs like this: as §1
Test [10] relates to CP305. In short, it runs like this:
as §1

For test [11], the system named is CP315. In short, it runs like this: as §1
Test [12] has as its system CP325. Put shortly:
as §1

For test [13], the system named is CP329. In short, it runs like this: as §1
In test [14] the test system is CP335. In short, it runs like this:
as §1

The subject of test [15] is DFO2036. In short, it runs like this: as §1
The test system of test [16] is DIV14. Put shortly:
as §1

In test [17] the test system is DIV17. In short, it runs like this: as §1
Test [18] deals with DIV30. Put shortly:
as §1

Test [19] relates to Dd2. Put shortly: as §1
Test [20] concerns ECU. In short, it runs like this: as §1

SMILES strings stand for the structures. Records with an inconclusive call do not appear. The source made the active and inactive calls. The call rests on the fitted dose curve; in most records, active means well fitted inhibition curve with a large enough effect; inconclusive means small, poorly fitted or top-dose-only effect; inactive means flat fitted curve, though single readings scatter.

The values that follow come from PubChem BioAssay (NCATS).
Potency means the concentration at half of the fitted maximal effect.

In the case of `CC[N+](C)(CC)CCOC(=O)C(O)(c1ccccc1)c1ccccc1`, the Potency entry in [1], in test [2], in [3], in test [4], in test [5] and in [6] was “inactive” in each case. Besides, the Potency entry in [7], in [8], in test [9], in [10], in test [11] and in test [12] was “inactive” each time. Besides, the Potency entry in test [13], in [14], in test [15], in test [16], in [17] and in [18] was “inactive” in each case. For the same compound, the Potency entry in [19] and in test [20] was “inactive” throughout.

As for `C[N+]1(C)C2CCC1CC(OC(=O)c1c[nH]c3ccccc13)C2` (stereo unspecified), the Potency result in test [1], in test [2], in test [3], in test [4], in test [5] and in test [6] was “inactive” in each case. In addition, the Potency entry in test [7], in test [8], in test [9], in test [10], in [11] and in [12] was “inactive” throughout. Further, the Potency entry in [13], in test [14], in test [15], in [16], in [17] and in test [18] was “inactive” throughout. Further, the Potency result in test [19] and in test [20] was “inactive” in each case.

Regarding `Clc1ccccc1Cl`, the Potency result in test [1], in [2], in test [3], in test [4], in test [5] and in test [6] was “inactive” in each case. The Potency result in test [7], in [8], in [9], in [10], in test [11] and in test [12] was “inactive” in each case. Besides, the Potency entry in test [13], in test [14], in test [15], in test [16], in test [17] and in test [18] was “inactive” in each case. The Potency entry in [19] and in test [20] was “inactive” in each case.

Consider `CN1c2ccccc2C(NCCCCCCC(=O)O)c2ccc(Cl)cc2S1(=O)=O` (stereo unspecified), for which the Potency result in test [1], in [2], in test [3], in test [4], in test [5] and in test [6] was “inactive” throughout. The Potency result in test [7], in [8], in [9], in [10], in test [11] and in [12] was “inactive” in each case. For the same compound, the Potency entry in test [13], in [14], in test [15], in [16], in test [17] and in test [18] was “inactive” in each case. The Potency entry in test [19] and in test [20] was “inactive” throughout.

On to `COc1ccc(OC)c(C(O)C(C)N)c1` (stereo unspecified), for which the Potency result in test [1], in test [2], in test [3], in test [4], in [5] and in test [6] was “inactive” in each case. The Potency result in [7], in test [8], in test [9], in test [10], in test [11] and in [12] was “inactive” throughout. In addition, the Potency result in test [13], in [14], in test [15], in test [16], in test [17] and in test [18] was “inactive” in each case. The Potency entry in test [19] and in test [20] was “inactive” each time.

Consider `Clc1ccc(Cl)cc1`, for which the Potency entry in [1], in test [2], in test [3], in test [4], in test [5] and in [6] was “inactive” each time. Besides, the Potency entry in test [7], in test [8], in [9], in test [10], in test [11] and in [12] was “inactive” in each case. For the same compound, the Potency result in [13], in test [14], in [15], in test [16], in test [17] and in [18] was “inactive” each time. In addition, the Potency result in [19] and in test [20] was “inactive” each time.

On to `[O]=[Cd]`, for which the Potency result in test [1], in test [2], in test [3], in test [4], in test [5] and in test [6] was “inactive” throughout. In addition, the Potency result in [7], in [8], in test [9], in test [10], in [11] and in test [12] was “inactive” throughout. Further, the Potency result in test [13], in [14], in [15], in test [16], in [17] and in test [18] was “inactive” in each case. In addition, the Potency result in [19] and in test [20] was “inactive” in each case.

On to `C[C@H]1CC[C@@H]2[C@@H](C)[C@H]3[C@H](C[C@H]4[C@@H]5CC=C6CC(O[C@@H]7O[C@H](CO)[C@H](O)[C@H](O[C@@H]8O[C@H](CO)[C@@H](O)[C@H](O)[C@H]8O)[C@H]7O[C@H]7O[C@@H](C)[C@H](O)[C@@H](O)[C@H]7O)CC[C@]6(C)[C@H]5CC[C@]34C)N2C1` (stereo partly specified), for which the Potency result in test [1], in test [2], in test [3], in test [4], in test [5] and in test [6] was “inactive” throughout. Further, the Potency result in test [7], in test [8], in test [9], in test [10], in test [11] and in test [12] was “inactive” each time. Also, the Potency entry in [13], in [14], in test [15], in test [16], in [17] and in test [18] was “inactive” throughout. The Potency entry in [19] and in [20] was “inactive” each time.

In the case of `CCCCCCCCOC(=O)c1ccccc1C(=O)OCCCCCCCC`, the Potency result in test [1], in test [2], in test [3], in [4], in [5] and in [6] was “inactive” each time. The Potency entry in [7], in test [8], in test [9], in [10], in [11] and in [12] was “inactive” each time. Further, the Potency result in [13], in test [14], in test [15], in [16], in test [17] and in [18] was “inactive” throughout. The Potency result in test [19] and in test [20] was “inactive” each time.

For the compound `ClC(Cl)(Cl)Cl`, the Potency result in [1], in test [2], in test [3], in test [4], in test [5] and in test [6] was “inactive” in each case. Besides, the Potency entry in [7], in test [8], in test [9], in test [10], in test [11] and in [12] was “inactive” each time. Besides, the Potency entry in test [13], in [14], in [15], in [16], in test [17] and in test [18] was “inactive” in each case. The Potency result in test [19] and in [20] was “inactive” each time.

In the case of `CCCCNCC(O)c1ccc(O)cc1` (stereo unspecified), the Potency result in test [1], in test [2], in test [3], in test [4], in test [5] and in test [6] was “inactive” throughout. Moreover, the Potency result in test [7], in test [8], in test [9], in [10], in [11] and in test [12] was “inactive” throughout. Further, the Potency result in test [13], in [14], in test [15], in test [16], in test [17] and in test [18] was “inactive” each time. In addition, the Potency result in test [19] and in test [20] was “inactive” each time.

For `C=CCN1CCC23c4c5ccc(O)c4O[C@H]2C(=O)CC[C@@]3(O)C1C5` (stereo partly specified), the Potency result in test [1], in [2], in [3], in test [4], in [5] and in test [6] was “inactive” throughout. The Potency result in test [7], in [8], in [9], in test [10], in [11] and in [12] was “inactive” each time. In addition, the Potency result in test [13], in test [14], in test [15], in test [16], in test [17] and in [18] was “inactive” in each case. For the same compound, the Potency entry in [19] and in test [20] was “inactive” throughout.

Take `CCC1C(C)=NN=C(c2ccc(OC)c(OC)c2)c2cc(OC)c(OC)cc21` (stereo unspecified): the Potency entry in test [1], in [2], in test [3], in test [4], in test [5] and in test [6] was “inactive” each time. Besides, the Potency entry in [8], in test [10], in [11], in [12], in [13] and in [14] was “inactive” each time. In addition, the Potency result in test [15], in [18] and in [19] was “inactive” throughout.

For the compound `c1cc2c(c(NC3=NCCN3)c1)CCCC2`, the Potency result in [1], in [2], in test [3], in test [4], in [7] and in test [12] was “inactive” in each case. The Potency result in test [14], in [15], in [19] and in [20] was “inactive” each time. The Potency in test [16] is 15.1 µM (active).

On to `O=C(O)C(Cl)(Cl)Cl`, for which the Potency result in test [1], in test [2], in [3], in [4], in test [5] and in test [6] was “inactive” each time. The Potency result in [7], in test [8], in [9], in test [10], in test [11] and in [12] was “inactive” in each case. The Potency result in [13], in test [14], in test [15], in test [16], in [17] and in test [18] was “inactive” throughout. Further, the Potency result in test [19] and in test [20] was “inactive” in each case.
